Assay outcomes from PubChem.
Compounds with a hit are over-represented: about 7.1% of the library has one in this group of screens.
SW480 rerep: induces DNA re-replication in SW480 colon adenocarcinoma cells. 340,000 tested, 1.8% active. Potency, µM (highest dose often 46.1 µM), for inactives: at the top dose re-replication activation, hits mostly activators. SW480 DNA re-replication, Hoechst DNA content imaging, 48 h; also: potency is read from the fitted curve at half-maximal effect; % of control where 0% means no effect; nearly all actives have a fitted effect of over 55% in size
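First, 250 cells per well were seeded. Next, compound or vehicle (23 nL) was pinned in, plates sat 48 hr at 37 C. Finally Hoechst was added for 40 min before fluorescence scanning.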
MCF10A rerep: inducers of DNA re-replication in MCF 10A breast cells; MCF 10A DNA re-replication, Hoechst nuclear intensity, 48 h; Potency, µM (titrated, usually from 46.1 µM), inactives show at the top dose activity, positive = re-replication, most hits filed as activators; 350,000 tested, 2.9% active; also: potency is read from the fitted curve at half-maximal effect; % of control where 0% means no effect; nearly all actives have a fitted effect of over 50% in size
PINK1 expr mod: changes PINK1 expression. PINK1 immunofluorescence, high-content cytometry, 24 h. Potency, µM (titrated, usually from 76.6 µM), for inactives: top-dose activation (PINK1 increase), most hits filed as activators. 410,000 tested, 0.2% active. AID 624263; active = well fitted activation curve with a large enough effect; inconclusive = small, poorly fitted or top-dose-only effect; cell line not stated here; also: potency is read from the fitted curve at half-maximal effect; % of control where 0% means no effect; nearly all actives have a fitted effect of over 65% in size
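Stable cell line treated 24 h with compounds at 5 concentrations (CCCP controls), then fixed and immunostained for PINK1 plus nuclear and cell stains; PINK1 immunofluorescence quantified by laser-scanning microplate cytometry.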
IL-1B inflam inh: inflammasome signaling inhibition, IL-1 beta readout; THP-1 LPS/ATP IL-1B secretion, AlphaLISA, 16 h; hits give low values; activity change, % at 57.5 µM; 360,000 tested, 4.7% active; in the data active = activity change below about -50%; inconclusive = mostly about -30% to -49%; also: % is scaled to controls: 0 for no effect and ±100 for the full control effect
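THP-1 cells pretreated 1 hr with compounds (up to 57.5 uM final), then stimulated with LPS (250 ng/mL final) plus ATP (1.25 mM final); secreted IL-1B measured by AlphaLISA after 16 hr, decreased signal indicating inhibition.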
S2 tox: viability counter-screen for ATXN expression inhibitors; Potency, µM (highest dose often 56.7 µM), most hits filed as cytotoxic; S2 cells (HEK-293 line with an ATXN2-luciferase reporter) viability, CellTiter-Fluor protease fluorescence, 24 h; 400,000 tested, 0.49% active; also: potency is read from the fitted curve at half-maximal effect; nearly all actives have a fitted effect of over 40% in size
ATXN2 expr inh: reduces ATXN2 reporter expression in HEK-293 cells. HEK-293 ATXN2-luciferase reporter, luminescence, 24 h. Potency, µM (doses to about 57 µM), for inactives: top-dose activity change, negative = inhibition, actives largely listed as inhibitors. 360,000 tested, 0.72% active; also: potency is read from the fitted curve at half-maximal effect; % is scaled to controls: 0 for no effect and ±100 for the full control effect; nearly all actives have a fitted effect of over 55% in size
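ATXN2-luciferase reporter cells (luciferase flanked by upstream and downstream ATXN2 gene portions) were treated 24 h at 37 °C with compounds at up to 57 uM. SteadyGlo luminescence gave expression; GF-AFC fluorescence gave viability.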
Starred values were filed as active, the others as inactive; [ ] = remark or other dose. Unless noted, calls follow the shape of the dose curve; as a rule, active = well fitted curve in the direction sought with a large enough effect; inconclusive = small, poorly fitted or top-dose-only effect, or another doubt; inactive = no such curve, though single readings can be large; an effect the other way counts as inactive or inconclusive.

What do the screens show for `CCN(CC)C(=O)Oc1ccc2c(=O)c(-c3ccccc3)coc2c1`?
SW480 rerep: 6.3%; MCF10A rerep: -15.4%; PINK1 expr mod: -3.2%[38.3 µM]; IL-1B inflam inh: -54.0*; S2 tox: inactive; ATXN2 expr inh: -9.1%

How did COc1ccc(C)cc1NC(=O)CSc1nnc(-c2ccc(Br)cc2)o1 do in these assays?
SW480 rerep: 20.3%; MCF10A rerep: 13µM*; PINK1 expr mod: 1.8%[38.3 µM]; IL-1B inflam inh: -29.4; S2 tox: inactive; ATXN2 expr inh: 24.4%

Results for Cc1ccc(NNC(=O)C(=O)N2CCCCC2)cc1 ?
SW480 rerep: 20.1%; MCF10A rerep: 6.51µM*; PINK1 expr mod: 1.1%; IL-1B inflam inh: 2.4; S2 tox: inconclusive; ATXN2 expr inh: -20.0%

How did CCc1ccccc1NC(=O)CSC1=C(C#N)C(c2ccc(O)c(OC)c2)C2=C(CCCC2=O)N1 (centres undefined) do in these assays?
SW480 rerep: inconclusive; MCF10A rerep: 16.4µM*; PINK1 expr mod: 3.2%; IL-1B inflam inh: -19.5; S2 tox: inactive; ATXN2 expr inh: 0.0%

How did COCc1ccc(CN2Cc3cc(Cl)ccc3OC(C)C2)o1 (centres undefined) do in these assays?
PINK1 expr mod: -0.7%; S2 tox: inactive

Results for O=C(C1CCCN(S(=O)(=O)c2cccc3nonc23)C1)N1CCN(c2ccccc2Cl)CC1 (centres undefined) ?
SW480 rerep: inconclusive; MCF10A rerep: inconclusive; PINK1 expr mod: -1.0%; IL-1B inflam inh: -50.5*; S2 tox: inactive; ATXN2 expr inh: -33.4%

Results for Clc1ccc(-n2cccc2CN2CCc3nnc(Cc4ccccc4)n3CC2)nc1 ?
PINK1 expr mod: 0.4%; S2 tox: inconclusive

Results for O=C(NNc1nc2cc3c(cc2s1)OCO3)c1ccc(F)cc1 ?
SW480 rerep: -3.9%; MCF10A rerep: 4.3%; PINK1 expr mod: 1.8%; IL-1B inflam inh: -9.0; S2 tox: inactive; ATXN2 expr inh: -0.2%

What do the screens show for `Cc1c(C(=O)Nc2cccc(C(F)(F)F)c2)sc2nc[nH]c(=O)c12`?
PINK1 expr mod: 0.1%

Results for CCOc1ccc(NC(=O)c2c(NC(=O)Cc3ccccc3)sc3c2CCCC3)cc1 ?
PINK1 expr mod: 6.6%; S2 tox: inactive; ATXN2 expr inh: 8.8%

Results for Cn1c(C(=O)N2CCN(c3ccc([N+](=O)[O-])cc3)CC2)cc2c(=O)[nH]c3ccccc3c21 ?
SW480 rerep: 8.1%; MCF10A rerep: inconclusive; PINK1 expr mod: 3.2%; IL-1B inflam inh: -53.7*; S2 tox: inactive; ATXN2 expr inh: -21.0%

How did Cc1ccccc1/C=c1\s/c(=C\C(=O)C(C)(C)C)[nH]c1=O do in these assays?
SW480 rerep: inconclusive; MCF10A rerep: 16.4µM*; PINK1 expr mod: 15.7%; IL-1B inflam inh: 36.5; S2 tox: inconclusive; ATXN2 expr inh: -30.0%

How did CCCCC(=O)NC(c1ccccc1OC)c1ccc2cccnc2c1O (centres undefined) do in these assays?
SW480 rerep: 0.731µM*; MCF10A rerep: 26.2%; PINK1 expr mod: 0.7%; IL-1B inflam inh: 180.0; S2 tox: inactive; ATXN2 expr inh: 3.98µM*

Results for Cc1ccc(-c2nnc3c(C(F)(F)F)nc4ccccc4n23)cc1 ?
SW480 rerep: 16.4µM*; MCF10A rerep: inconclusive; PINK1 expr mod: -0.3%; IL-1B inflam inh: -25.9; S2 tox: inconclusive; ATXN2 expr inh: -5.8%

How did CCCCCCCCCCCCCCCCCCN(C)C do in these assays?
S2 tox: inactive; ATXN2 expr inh: 5.0%

What do the screens show for `CCn1cc(C(=O)NCc2ccc(Cl)cc2)c(=O)c2cc(S(=O)(=O)N(C)C3CCCCC3)ccc21`?
PINK1 expr mod: 2.0%; S2 tox: inactive; ATXN2 expr inh: -14.3%
